PfM18AAP inh-1: blocks P. falciparum M18 aspartyl aminopeptidase; AID 1822; inhibition, % at 7.35 µM; recombinant PfM18AAP, H-Glu-NHMec fluorogenic cleavage; hit rate 1.2% among 290,000;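 active means inhibition above the campaign mean inhibition over all tested compounds plus 3 SD, cut at about 28% in these data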;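 further: 0% = plate median of test compound wells and 100% = 2 mM ZnCl2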
DNA FID counter: fluorescent intercalator displacement, NS3 helicase counter-screen | DNA fluorescent intercalator displacement, fluorescence | inhibition, % at 7.9 µM | hit rate 0.17% among 290,000 | AID 1845; in the data active means inhibition above about 37%;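 further: 0% = vehicle and 100% = reference compound; higher means more ethidium bromide displaced from hairpin DNA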
Rce1 inhib: blocks yeast Ras-converting enzyme; hit rate 0.27% among 290,000; AID 2563; Q03530; yeast membranes, quenched prenylated peptide cleavage fluorescence; calls only;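 active means fall in fluorescence gain of 50% or more versus controls, with final raw signal at or below 3038400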;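 further: plate controls were neutral control wells for no effect and wells lacking membranes for full effect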
Target sequence (Q03530 whole entry, looked up): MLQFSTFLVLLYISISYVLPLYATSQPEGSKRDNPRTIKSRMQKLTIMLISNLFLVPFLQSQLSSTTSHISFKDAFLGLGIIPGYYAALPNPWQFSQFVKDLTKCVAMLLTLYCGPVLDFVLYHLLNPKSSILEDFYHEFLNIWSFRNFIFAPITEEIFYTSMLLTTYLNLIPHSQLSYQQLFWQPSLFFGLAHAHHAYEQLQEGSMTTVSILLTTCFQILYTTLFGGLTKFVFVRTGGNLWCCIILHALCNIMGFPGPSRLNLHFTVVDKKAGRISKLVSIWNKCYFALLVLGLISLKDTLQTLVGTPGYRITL
Kir21 inh: Kir2.1 (mouse) channel inhibition; P35561; HEK293-Kir2.1, FluxOR thallium flux fluorescence; hits give low values; B-score at 10 µM; hit rate 0.85% among 310,000; AID 1672;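 active means fluorescence ratio B-score at or below minus 3 SD of library scores, with starting-brightness B-score within 2 SD, cut at about -4.2 in these data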;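 further: channel flux triggered by added potassium and thallium sulfate stimulus; B-score of peak minus minimum fluorescence over baseline after thallium stimulus; more negative B-score means stronger Kir2.1 block with less thallium influx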
PfM18AAP inh-2: PfM18AAP inhibition, confirmation. shares compounds with PfM18AAP inh-1. recombinant PfM18AAP, H-Glu-NHMec fluorogenic cleavage. inhibition, % at 7.35 µM. hit rate 28% among 2,400. AID 2170;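 active means mean inhibition over replicate wells above the hit cutoff set for the earlier primary screen, cut at about 29% in these data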;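 further: 0% = median of test compound wells and 100% = 2 mM ZnCl2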
CTSL1 counter: Cathepsin L (human) inhibition, confirmation; shares compounds with PfM18AAP inh-1; inhibition, % at 5.96 µM; 2,400 tested, under 10 active; purified cathepsin L1, Z-Leu-Arg-MCA fluorescence;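 active means average inhibition across replicates above the hit cutoff set in the earlier primary screen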;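 further: 0% = median of test compound wells and 100% = Z-Phe-Ala-diazomethylketone 1 µM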
Target sequence (P07711 whole entry, looked up): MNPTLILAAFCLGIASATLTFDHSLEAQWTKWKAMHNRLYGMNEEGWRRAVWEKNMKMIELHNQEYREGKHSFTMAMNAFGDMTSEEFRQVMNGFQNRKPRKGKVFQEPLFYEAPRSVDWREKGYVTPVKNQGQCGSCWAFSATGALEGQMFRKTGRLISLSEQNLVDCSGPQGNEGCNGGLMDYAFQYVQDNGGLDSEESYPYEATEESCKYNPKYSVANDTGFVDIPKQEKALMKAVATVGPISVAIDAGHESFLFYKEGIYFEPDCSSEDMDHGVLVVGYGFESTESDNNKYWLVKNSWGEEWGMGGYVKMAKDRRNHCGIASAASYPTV
* = called active by the depositor; i = inactive; . = not tested or not shown. In the library only some 2.3% were active in any assay of this set; here they are far more common.

SMILES | PfM18AAP inh-1 | DNA FID counter | Rce1 inhib | Kir21 inh | PfM18AAP inh-2 | CTSL1 counter
COc1ccc(N/C=C2\C(=O)CCc3c2oc2cc(Cl)c(O)c(Cl)c32)cc1 | 23 | 7 | i | -0.28 | 10 | -2
COc1ccc(CCNCc2cc(C)n(-c3ccc(OC)cc3)c2C)cc1 | 42* | 31 | i | -4.8* | -10 | -3
O=C1OCC=C1NNC(=O)c1cccnc1 | 55* | 4 | i | -0.06 | 69* | -7
O=C(/C=C/c1cccnc1)c1ccc([N+](=O)[O-])cc1 | 32* | 5 | i | -1.2 | 13 | -4
BrC(=C\c1ccccc1)/C=N/Nc1ccc2nncn2n1 | 32* | -8 | i | 0.14 | -17 | -1
O=C(N/N=C/c1ccc(F)cc1)c1ccc(Br)cc1 | -2 | -1 | i | 0.34 | . | .
CCC(C)(C(=O)NC1CCCCC1)N(CC1CCCO1)C(=O)CNC(=O)c1ccccc1 (configuration not stated) | 35* | -27 | i | 0.64 | -56 | -2
Cc1[nH]n(-c2cccc3ccccc23)c(=O)c1/C=N/c1sc2c(c1C#N)CCC2 | 14 | -8 | i | 0.58 | . | .
COCCCN1CCN(C2Cc3ccccc3Sc3ccc(Cl)cc32)CC1 (configuration not stated) | 3 | 27 | i | -2.3 | . | .
COc1ccc(NC(=O)NNC(=O)c2ccc3ccccc3c2O)c(OC)c1 | 36* | -13 | i | -0.32 | 5 | 1
NNc1nc(-c2ccccc2)c2cc(Cl)ccc2n1 | 19 | -2 | i | 1.9 | . | .
CC[n+]1c(/C=C/C=C/N(C(C)=O)c2ccccc2)sc2cc(OC)ccc21 | 43* | -19 | . | . | -36 | 1
COC(=O)/C=C1\SC(N2CCOCC2)=C(c2ccc(OC)cc2)C1=O | 47* | -5 | i | 1.1 | 32* | -1
CC(C)=NNc1nc2c(c(=O)[nH]c(=O)n2C)n1CCCc1ccccc1 | 36* | -23 | i | 1.4 | -29 | -7
S=C(NCCc1cccc(Cl)c1)NC1CCCCC1 | 4 | -19 | i | -2.4 | . | .
Cc1sc2nc(CSc3ncn[nH]3)[nH]c(=O)c2c1C | 72* | -5 | i | -0.76 | 71* | -3
CCN(CC)CCNC(=O)c1cn(CCOC)c(=O)c2c1c1ccccc1n2C | 3 | -5 | i | -0.58 | . | .
CCN1CCN(C(=S)c2ccc(OC)cc2)CC1 | 45* | 1 | i | 0.25 | 13 | 1
O=C(NCCN1CCCC1=O)C1CCC(=O)N(CCc2cccc(F)c2)C1 (configuration not stated) | 0 | -5 | i | 2.1 | . | .
CCOC(=O)CC1C(=O)NCCN1S(=O)(=O)c1ccc(F)cc1 (configuration not stated) | 0 | -10 | i | 1.5 | . | .
CCC(NC(=O)Nc1ccc(O)cc1)(C(F)(F)F)C(F)(F)F | 39* | -17 | . | . | -88 | -1
COc1ccc(-n2c(O)c(/C=N/NS(=O)(=O)c3ccc(C)cc3)c3ccccc3c2=O)cc1OC | 7 | -9 | i | -6.4 | . | .
NNC(=O)c1ccc(Cn2cccn2)o1 | -6 | -10 | i | -0.76 | . | .
Cc1noc(C)c1COC(=O)CNC(=O)c1cccc(F)c1 | 4 | 4 | i | 0.04 | . | .
CN(C)c1ccc(C(=S)NC2CCCCC2)cc1 | 33* | -1 | i | 2.5 | 5 | 2
SMILES | PfM18AAP inh-1 | DNA FID counter | Rce1 inhib | Kir21 inh | PfM18AAP inh-2 | CTSL1 counter
COc1ccc(-n2cc(-c3ccccc3)[nH]c2=S)cc1 | 44* | -11 | i | 1.5 | 33* | 2
N#CC1=C(N)SC(N)=C(C#N)C1CCc1ccccc1 | 9 | 8 | i | -0.95 | . | .
S=C(CN1CCCC1=S)N1CCOCC1 | . | . | i | -1.9 | . | .
O=C(CSc1nnc(-c2ccco2)o1)c1ccc[nH]1 | 7 | 5 | i | 0.09 | . | .
Cc1ccc(-n2nc3c(N4CCC(C(=O)N5CCC(C(N)=O)CC5)CC4)nnc(C)c3c2C)cc1 | 1 | 7 | i | 0.02 | . | .
NC(=S)NNc1ccnc2cc(Cl)ccc12 | 55* | 1 | i | -0.4 | 28* | 4
COC(=O)N/N=C\c1c(C)nn(-c2ccccc2)c1Cl | 1 | -7 | i | -1.4 | . | .
O=C(Nc1sc2c(c1C(=O)c1ccccc1)CCCC2)c1cccnc1 | 2 | -2 | i | 0.7 | . | .
Oc1ccc(O)c(-c2cnns2)c1 | 86* | 3 | i | -0.43 | 90* | 1
c1csc(-c2cc(N3CCCCC3)c3ccccc3n2)c1 | -1 | -8 | i | 2.5 | . | .
Cc1nn(Cc2c(F)c(F)c(F)c(F)c2F)c(C)c1NC(=O)c1nn(C)c(C)c1Br | 0 | -37 | i | -2.1 | . | .
CN1CCN(C(=S)NC(=O)c2ccc(S(=O)(=O)N3CCOCC3)cc2)CC1 | 45* | 3 | i | -0.21 | 15 | 2
COCCN1CCN(C(=O)c2cc(COc3ccc(F)cc3F)on2)CC1 | -2 | -14 | i | 0.79 | . | .
O=C(c1cc(COc2ccc(F)c(F)c2)on1)N1CCN(C/C=C/c2ccccc2)CC1 | 3 | -16 | i | 0.59 | . | .
Cc1ccc(S(=O)(=O)NC(=O)Nc2ccc(N(C)C)cc2)cc1 | 43* | 8 | i | 0.8 | -26 | 4
Oc1ccc(-c2nc3ncccn3c2Nc2ccc3c(c2)OCO3)cc1 | 17 | -4 | i | -2.2 | . | .
C=CCn1c(-c2cc(OC)cc(OC)c2)n[nH]c1=S | 7 | -6 | i | 0.72 | . | .
CCC[n+]1c2ccccc2cc2ccccc21 | 47* | 38* | i | -2.3 | 17 | 3
Oc1ccc(/C=N/N2CCN(C3c4ccccc4-c4ccccc43)CC2)cc1O | 50* | -6 | i | 0.03 | 36* | -5
CC(=O)N1c2ccccc2Sc2ccccc21 | -9 | -6 | i | -1.3 | . | .
CC1CCN(S(=O)(=O)c2ccc3[nH]c(=O)[nH]c3c2)CC1 | -1 | -6 | i | 0.01 | . | .
Cc1nc(N2CCOCC2)[nH]c(=O)c1C | 5 | 5 | i | -0.77 | . | .
Cc1ccc(NS(=O)(=O)c2cc(NC(=O)c3ccc4c(c3)NC(=O)CS4)ccc2C)c(C)c1 | 48* | -17 | i | 0.13 | -5 | 1
O=C(NC1CCCC1)C1CCN(C(=O)c2cccc(Cl)c2)CC1 | -7 | -13 | i | 0.02 | . | .
Cc1ccc(C(=O)N/C(=C\c2ccc(-c3cccc([N+](=O)[O-])c3)o2)C(=O)NCCCN(C)C)cc1 | 1 | 31 | i | 0.55 | . | .
Cc1ccc(C(=O)Nn2cnnc2)cc1Cl | 47* | 2 | i | -1.8 | 33* | 1
CC(C)(C)c1cc[n+](-c2[nH]c(=O)sc2/C=N/NC([S-])=Nc2ccccc2)cc1 | 35* | -8 | i | -9.3 | 5 | 3
CC(C)Oc1ccc(-c2nn(-c3ccccc3)cc2/C=c2\sc3ncnn3c2=O)cc1 | 58* | -21 | . | . | -17 | 3

Screens from PubChem.
